Rows were chosen to be rich in hits. Some 1.7% of all compounds tested hit in one or more screens of this group.
Fam108B counter – Fam108B inhibition, counter-screen for RBBP9 inhibitors; recombinant Fam108B, FP-Rh probe fluorescence polarization; inhibition, % at 9.51 µM; AID 1947; 300,000 compounds, 0.33% hits;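 active means inhibition above the screen mean inhibition plus 3 SD, computed separately per campaign, cut at about 18% in these data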;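 further: inhibitors lower polarization as less probe binds the enzyme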
GSTO1 inh – blocks human GSTO1 in RBBP9 counter-screen. P78417. recombinant GSTO1, activity-based probe fluorescence polarization. inhibition, % at 5.96 µM. 300,000 compounds, 1.1% hits;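 active means inhibition above the campaign mean inhibition plus 3 SD, cut at about 35% in these data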;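 further: 0% = GSTO1-1 with DMSO and 100% = wells lacking GSTO1-1 enzyme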
Target sequence (P78417 whole entry, looked up): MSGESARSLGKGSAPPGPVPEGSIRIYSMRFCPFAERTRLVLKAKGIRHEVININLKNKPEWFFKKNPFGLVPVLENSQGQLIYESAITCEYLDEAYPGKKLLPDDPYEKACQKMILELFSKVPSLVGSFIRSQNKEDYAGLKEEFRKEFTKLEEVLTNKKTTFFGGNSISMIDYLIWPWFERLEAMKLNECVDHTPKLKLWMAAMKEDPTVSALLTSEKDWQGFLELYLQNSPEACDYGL
LYPLA1 inh – blocks human lysophospholipase 1, a PME1 counter-screen | O75608 | 320,000 compounds, 0.16% hits | inhibition, % at 5.9 µM | recombinant LYPLA1, FP-Rh probe fluorescence polarization;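 active means inhibition above the mean of all tested compounds plus 3 SD, set per campaign, cut at about 14% in these data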;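 further: inhibitors block serine hydrolase probe labeling of LYPLA1 so polarization falls; 0% = enzyme with DMSO and 100% = wells lacking LYPLA1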
Target sequence (O75608 whole entry, looked up): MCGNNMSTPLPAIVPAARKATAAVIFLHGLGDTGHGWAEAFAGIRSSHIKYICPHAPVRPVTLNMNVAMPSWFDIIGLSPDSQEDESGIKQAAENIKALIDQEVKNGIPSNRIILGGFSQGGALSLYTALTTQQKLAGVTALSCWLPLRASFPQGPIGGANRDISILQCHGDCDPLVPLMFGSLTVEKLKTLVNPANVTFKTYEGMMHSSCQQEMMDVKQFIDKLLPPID
LYPLA2 inh – counter-screen for PME1 inhibitors: inhibitors of human LYPLA2. recombinant LYPLA2, FP-Rh probe fluorescence polarization. inhibition, % at 5.9 µM. 320,000 compounds, 0.38% hits. AID 2177;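 active means inhibition above the screen-wide mean plus 3 SD, limit set per campaign, cut at about 26% in these data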;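 further: 0% = LYPLA2 with DMSO and 100% = wells lacking LYPLA2 enzyme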
Target sequence (O95372 whole entry, looked up): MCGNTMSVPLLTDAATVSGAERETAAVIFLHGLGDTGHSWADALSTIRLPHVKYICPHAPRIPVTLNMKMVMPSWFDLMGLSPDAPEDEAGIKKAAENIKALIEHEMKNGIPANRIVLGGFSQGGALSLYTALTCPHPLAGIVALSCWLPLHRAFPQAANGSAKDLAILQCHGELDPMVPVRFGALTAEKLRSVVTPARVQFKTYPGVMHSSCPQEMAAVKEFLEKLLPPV
PAD4 inh – inhibitors of human PAD4; 330,000 compounds, 0.41% hits; recombinant PAD4, RCA probe fluorescence polarization; AID 485272; Q9UM07; inhibition, % at 6.36 µM;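 active means percent inhibition above a cutoff equal to the mean of all tested compounds plus 3 SD, cut at about 15% in these data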;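 further: 0% = PAD4 with RCA probe and DMSO and 100% = probe without PAD4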
PME-1 inh – blocks human protein phosphatase methylesterase 1; recombinant PME-1, FP-Rh probe fluorescence polarization; inhibition, % at 5.9 µM; Q9Y570; 320,000 compounds, 0.53% hits;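 active means inhibition above the campaign mean of all compounds plus 3 SD, cut at about 26% in these data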;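 further: competitive labeling of PME-1 active site by serine hydrolase directed probe; 0% = PME-1 with DMSO and 100% = wells lacking PME-1 enzyme; inhibitors block probe labeling so polarization falls and inhibition rises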
LYPLA1 conf – LYPLA1 (human) inhibition, confirmation counter-screen; recombinant LYPLA1, FP-Rh probe fluorescence polarization; AID 2233; shares compounds with LYPLA1 inh; 480 compounds, 69% hits; inhibition, % at 5.9 µM;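 active means mean inhibition across replicates above the hit cutoff set in the primary screen, cut at about 15% in these data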;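 further: loss of FP-Rh probe labeling of LYPLA1 seen as lower polarization; 0% = LYPLA1 with DMSO and 100% = wells lacking LYPLA1 enzyme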
LYPLA2 confirm – counter-screen for PME1 inhibitors: confirmation of human LYPLA2 inhibitors | 1,100 compounds, 72% hits | AID 2232 | inhibition, % at 5.9 µM | recombinant LYPLA2, FP-Rh probe fluorescence polarization | shares compounds with LYPLA2 inh;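 active means mean inhibition across replicates above the hit cutoff set in the primary screen, cut at about 26% in these data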;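 further: blocked labeling of the enzyme by serine hydrolase FP-Rh probe lowers polarization; 0% = enzyme with DMSO and 100% = wells lacking LYPLA2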
* = called active by the depositor.

Screening Cc1cc(=O)n(Cc2ccccc2)c(O)c1C#N returned Fam108B counter 2.4, GSTO1 inh 6.3, LYPLA1 inh -4.5, LYPLA2 inh -10.6, PAD4 inh -22.3 and PME-1 inh -6.6.
CSc1ccc(C(=O)C2CCCN(C(=O)c3cc4cc(F)ccc4[nH]3)C2)cc1 (centres undefined) was read as Fam108B counter -4.5, GSTO1 inh -5.1, LYPLA1 inh 13.1, LYPLA2 inh 36.4*, PAD4 inh -0.1, PME-1 inh -2.5 and LYPLA2 confirm 40.6*.
N#Cc1ncccc1CCc1cccc(Cl)c1 was read as Fam108B counter -0.5, GSTO1 inh 3.2, LYPLA1 inh 2.9, LYPLA2 inh 3.2, PAD4 inh -3.2 and PME-1 inh 1.1.
COC(=O)[C@]1(C)N[C@H](CN(C)C(=O)Nc2ccccc2)[C@@H]2C(=O)N(Cc3ccccc3)C(=O)[C@@H]21 was read as PAD4 inh -0.2.
Screening CC(C)(C)c1ccc(C(=O)N2CCC(C(=O)NC3CC3)CC2)cc1 returned Fam108B counter -4.2, GSTO1 inh 3.9, LYPLA1 inh -2.7, LYPLA2 inh 4.3, PAD4 inh -1.9 and PME-1 inh 3.5.
CC(=O)c1ccc(OCc2cc(C(=O)N3CCC(c4ccncc4)CC3)no2)cc1 was read as Fam108B counter -1.9, GSTO1 inh -5.9, LYPLA1 inh 2.7, LYPLA2 inh 34.0*, PAD4 inh 4.8, PME-1 inh -2.1 and LYPLA2 confirm 37.3*.
COc1ccc(N2C(=O)CSC23C(=O)N2c4c(cccc43)C(C)=CC2(C)C)cc1 (centres undefined) was read as Fam108B counter 4.3, GSTO1 inh -11.3, LYPLA1 inh -4.3, LYPLA2 inh 0.9, PAD4 inh 11.2 and PME-1 inh 7.6.
O=C1CC2(CCN(C(=O)COc3ccc(Cl)cc3)CC2)Oc2ccccc21 was read as Fam108B counter -1.1, GSTO1 inh 6.0, LYPLA1 inh 15.8*, LYPLA2 inh 20.1, PAD4 inh -3.1, PME-1 inh 1.1 and LYPLA1 conf 20.7*.
For COc1ccc(OC)c(NC(=O)CSc2ccc(-c3cccnc3)nn2)c1 the results were Fam108B counter -3.3, GSTO1 inh -0.8, LYPLA1 inh -3.5, LYPLA2 inh 2.4, PAD4 inh 6.4 and PME-1 inh -1.8.
Screening C(=N\n1cnnc1)/c1ccc(OCc2cccc3ccccc23)cc1 returned Fam108B counter -3.8, GSTO1 inh -2.1, LYPLA1 inh 15.6*, LYPLA2 inh 52.3*, PAD4 inh -2.3, PME-1 inh -6.2, LYPLA1 conf 20.0* and LYPLA2 confirm 38.7*.
For COc1cc(/C=C2/C(=N)N3N=C(CC(=O)N4CCOCC4)SC3=NC2=O)ccc1OCc1ccc(F)cc1 the results were Fam108B counter -7.1, GSTO1 inh -13.8, LYPLA1 inh -6.4, LYPLA2 inh 13.1, PAD4 inh -3.0 and PME-1 inh 2.2.
`COc1ccc(C(=O)NC(=S)Nc2ccc(N3CCOCC3)cc2)cc1Cl` gave Fam108B counter -0.6, GSTO1 inh 7.8, LYPLA1 inh 14.2*, LYPLA2 inh 39.1*, PAD4 inh -0.7, PME-1 inh 5.2, LYPLA1 conf 24.8* and LYPLA2 confirm 54.7*.
For COc1ccc(NC(=O)COC(=O)CCCOc2ccc(Cl)cc2Cl)cc1Cl the results were Fam108B counter -18.6, GSTO1 inh -8.4, LYPLA1 inh -13.9, LYPLA2 inh -45.9, PAD4 inh -9.0 and PME-1 inh -0.5.
Screening CCC1(c2ccc(F)cc2)NC(=O)N(CC(=O)N2CCOCC2)C1=O (centres undefined) returned Fam108B counter 1.5, GSTO1 inh 0.6, LYPLA1 inh 1.7, LYPLA2 inh 2.9, PAD4 inh -0.8 and PME-1 inh -0.1.
Screening COCC(C)n1c(SCC(=O)Nc2sccc2C(N)=O)nc2ccccc2c1=O (centres undefined) returned LYPLA1 inh -2.3, LYPLA2 inh -11.1, PAD4 inh 4.8 and PME-1 inh -7.0.
`COc1ccc(C(=O)CC(c2ccccc2)S(=O)(=O)c2ccc(C)cc2)cc1` (centres undefined) gave Fam108B counter 3.9, GSTO1 inh 0.8, LYPLA1 inh 0.5, LYPLA2 inh 0.4, PAD4 inh -1.2 and PME-1 inh -5.4.
`COc1cc([C@H]2Oc3cc([C@H]4Oc5cc(O)cc(O)c5C(=O)[C@@H]4O)ccc3O[C@@H]2CO)ccc1O` gave Fam108B counter 0.2, GSTO1 inh 7.1, LYPLA1 inh 20.8*, LYPLA2 inh 70.2*, PAD4 inh -3.2, PME-1 inh 1.2, LYPLA1 conf 37.0* and LYPLA2 confirm 74.5*.
`CCOC(=O)CCc1c(C)nc(SCc2ccc(C(=O)O)cc2)c(C#N)c1C` gave Fam108B counter -1.0, GSTO1 inh 4.3, LYPLA1 inh 20.4*, LYPLA2 inh 43.3*, PAD4 inh -0.5, PME-1 inh -0.8, LYPLA1 conf 39.4* and LYPLA2 confirm 58.9*.
For CCCn1c(=O)[nH]c(=O)c2c1nc(-c1cc([N+](=O)[O-])ccc1Cl)n2CCOC the results were Fam108B counter 4.3, GSTO1 inh 4.9, LYPLA1 inh 1.9, LYPLA2 inh 0.8, PAD4 inh 3.5 and PME-1 inh -2.8.
For O=C(/C=C/c1ccccc1)N1CCN(CCN2C(=O)c3cccc4cccc(c34)C2=O)CC1 the results were Fam108B counter -3.1, GSTO1 inh -1.1, LYPLA1 inh 36.6*, LYPLA2 inh 63.6*, PAD4 inh -2.3, PME-1 inh -3.4, LYPLA1 conf 35.0* and LYPLA2 confirm 58.7*.
`O=C(O)c1ccc2c(c1)C(=O)N(CCCCCCCN1C(=O)c3ccc(C(=O)O)cc3C1=O)C2=O` gave Fam108B counter -1.9, GSTO1 inh 2.2, LYPLA1 inh 68.8*, LYPLA2 inh 47.2*, PAD4 inh -4.4, PME-1 inh -4.2, LYPLA1 conf 73.4* and LYPLA2 confirm 47.6*.
Screening Cc1cc(C)n2c(SCC(=O)Nc3cc(C)on3)nnc2n1 returned Fam108B counter 2.9, GSTO1 inh -4.3, LYPLA1 inh 2.3, LYPLA2 inh 11.1, PAD4 inh -1.2 and PME-1 inh 1.2.
For CCOCCn1c(=NC(=O)c2ccc(S(=O)(=O)N3CCOCC3)cc2)sc2cc(S(N)(=O)=O)ccc21 the results were Fam108B counter -0.8, GSTO1 inh -1.8, LYPLA1 inh 15.0*, LYPLA2 inh 15.4, PAD4 inh -3.6, PME-1 inh 8.7 and LYPLA1 conf 15.0*.
Cc1cccc(NC(=O)c2cc([N+](=O)[O-])ccc2N2CCCCC2)n1 was read as Fam108B counter -1.1, GSTO1 inh -9.0, LYPLA1 inh 0.1, LYPLA2 inh -0.1, PAD4 inh 1.9 and PME-1 inh 5.1.

Compound activity deposited in PubChem BioAssay by The Scripps Research Institute Molecular Screening Center.
